Assay results published in PubChem BioAssay.
Activity calls are given as the source filed them.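 The calls were made as follows: active = compounds killing one labelled cell type while sparing the other, by normalised counts and ratio limits, not self-fluorescent; inactive = the rest.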

Assay: differential killing of epithelial or mesenchymal cells, primary screen, imaging, PC-3E GFP, TEM4-18 mCherry, co-culture (AID 1345086);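 also: cells exposed to compound for 72 h before imaging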;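 as to red/green cell ratio (normalised): normalised mesenchymal count divided by normalised epithelial count so high means epithelial killing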
Settings: imaging cell counts, at 1 µM; for red/green cell ratio (normalised): actives lie on both sides, counts scaled to control wells, 1 = unselective
[1] = measured here: epithelial PC-3E GFP cell survival
[2] = measured here: mesenchymal TEM4-18 mCherry cell survival

Row | Structure (SMILES) | red/green cell ratio (normalised) | normalised cell number [1] | normalised cell number [2]
1 | CCN(CC)CCNC(=O)c1cc(Br)c(N)cc1OC | 0.92 (inactive) | 0.97 | 0.89
2 | NC(CS)C(=O)O (configuration not stated) | 0.99 (inactive) | 1 | 0.99
3 | CCN(CCCc1ccccc1)CCCc1ccccc1 | 0.99 (inactive) | 1.13 | 1.12
4 | CCn1cc(C(=O)O)c(=O)c2cnc(N3CCNCC3)nc21 | 1.01 (inactive) | 0.76 | 0.77
5 | CCN(CC)CCNc1ccc(CO)c2sc3ccccc3c(=O)c12 | 1.17 (inactive) | 0.63 | 0.74
6 | Cc1cc(CC(=O)O)n(C)c1C(=O)c1ccc(Cl)cc1 | 0.89 (inactive) | 1.1 | 0.98
7 | OCc1ccccc1O | 1.09 (inactive) | 0.88 | 0.96
8 | Cc1c(NC(=O)c2cccnc2)c(=O)n(-c2ccccc2)n1C | 1.04 (inactive) | 1.05 | 1.09
9 | CCOC(=O)c1ccc(N)cc1 | 1.23 (inactive) | 1.07 | 1.31
10 | O=C(O)[C@@H]1[C@H]2C[C@H]3c4[nH]c5ccccc5c4CCN3C[C@@H]2CC[C@@H]1O | 1.08 (inactive) | 0.89 | 0.95
11 | OC(CCN1CCCCC1)(c1ccccc1)c1ccccc1 | 0.87 (inactive) | 1.06 | 0.92
12 | C=C1c2cccc(O)c2C(O)=C2C(=O)[C@]3(O)C(O)=C(C(N)=O)C(=O)[C@@H](N(C)C)[C@@H]3[C@@H](O)[C@H]12 | 0.93 (inactive) | 0.85 | 0.79
13 | Nc1ccc(C(=O)NCC(=O)O)cc1 | 1.12 (inactive) | 1.03 | 1.15
14 | O=C1c2ccccc2C(=O)C1c1ccccc1 | 1.05 (inactive) | 1.09 | 1.15
15 | CC(=O)NCCCCCC(=O)O | 0.96 (inactive) | 0.98 | 0.95
16 | CC(C)NNC(=O)c1ccncc1 | 0.73 (inactive) | 1.3 | 0.95
17 | Nc1nc2c(c(=O)[nH]1)N(C=O)C(CNc1ccc(C(=O)N[C@@H](CCC(=O)O)C(=O)O)cc1)CN2 (some centres not stated) | 1.45 (inactive) | 0.95 | 1.38
18 | Cc1ccnc(NS(=O)(=O)c2ccc(N)cc2)n1 | 1.35 (inactive) | 0.98 | 1.33
19 | CC(C)(Oc1ccc(CCNC(=O)c2ccc(Cl)cc2)cc1)C(=O)O | 1.21 (inactive) | 1.03 | 1.25
20 | COc1ccc(CN(CCN(C)C)c2ncccn2)cc1 | 1.15 (inactive) | 1.04 | 1.2
21 | CC(N)C(=O)OC(C)(C)Cc1ccc(Cl)cc1 (configuration not stated) | 1.21 (inactive) | 0.96 | 1.16
22 | C=CCc1ccc(O)c(OC)c1 | 1.2 (inactive) | 0.95 | 1.13

Row | Structure (SMILES) | red/green cell ratio (normalised) | normalised cell number [1] | normalised cell number [2]
23 | Oc1c(Cl)cc(Cl)cc1Sc1cc(Cl)cc(Cl)c1O | 0.99 (inactive) | 1.15 | 1.14
24 | CCCCc1nc(Cl)c(CO)n1Cc1ccc(-c2ccccc2-c2nn[nH]n2)cc1 | 1.09 (inactive) | 1.34 | 1.46
25 | CC(=O)OCC1=C(C(=O)O)N2C(=O)[C@@H](NC(=O)Cc3cccs3)[C@H]2SC1 | 1.02 (inactive) | 1.21 | 1.23
26 | Cc1nc2n(c(=O)c1CCN1CCC(c3noc4cc(F)ccc34)CC1)CCC[C@H]2O | 1.17 (inactive) | 0.84 | 0.98
27 | CN(C)CCOC(=O)C(c1ccccc1)C1(O)CCCC1 (configuration not stated) | 1.07 (inactive) | 1.42 | 1.52
28 | CCCCC1(COC(=O)CCC(=O)O)C(=O)N(c2ccccc2)N(c2ccccc2)C1=O | 0.91 (inactive) | 0.96 | 0.87
29 | O=C(OCC(O)CO)c1ccccc1Nc1ccnc2cc(Cl)ccc12 (configuration not stated) | 0.94 (inactive) | 0.84 | 0.79
30 | CC(=O)Nc1ccccc1 | 1.11 (inactive) | 1.06 | 1.18
31 | Cc1cc(C)nc(NS(=O)(=O)c2ccc(N)cc2)n1 | 1.29 (inactive) | 1.02 | 1.31
32 | O=C(O)c1ccccc1C(=O)Nc1ccc(S(=O)(=O)Nc2nccs2)cc1 | 1 (inactive) | 1.18 | 1.17
33 | Cc1cc(-c2ccccc2)nnc1NCCN1CCOCC1 | 1.08 (inactive) | 1.01 | 1.08
34 | O=C1OC(c2ccc(O)cc2)(c2ccc(O)cc2)c2ccccc21 | 1.12 (inactive) | 0.94 | 1.05
35 | O=C(O)CCCCC1CCSS1 (configuration not stated) | 0.99 (inactive) | 0.91 | 0.9
36 | CC(Cc1cccc(C(F)(F)F)c1)NCCOC(=O)c1ccccc1 (configuration not stated) | 0.76 (inactive) | 1.26 | 0.95
37 | CC(=O)OCC(COC(C)=O)OC(C)=O | 1.26 (inactive) | 0.97 | 1.22
38 | CCCCOc1ccc(OCCCN2CCOCC2)cc1 | 0.85 (inactive) | 1.15 | 0.98
39 | Cc1c[nH]c2ccccc12 | 0.99 (inactive) | 0.86 | 0.85
40 | C=CCc1ccccc1OCC(O)CNC(C)C (configuration not stated) | 1 (inactive) | 1.2 | 1.2
41 | Cc1ccsc1/C=C/C1=NCCCN1C | 1.28 (inactive) | 1.08 | 1.38
42 | Cc1c(NC(C)C)c(=O)n(-c2ccccc2)n1C | 0.88 (inactive) | 0.91 | 0.8
43 | CC(=O)Nc1cccc(O)c1 | 0.95 (inactive) | 0.83 | 0.79
44 | CN(C)/N=N/c1nc[nH]c1C(N)=O | 0.71 (inactive) | 1.47 | 1.04
